Source: PubChem BioAssay AID720690 (Broad Institute, 2013)
Measured potencies and affinities stand elsewhere. Activity calls are given as the source filed them.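 How the source made its calls: active means every repeat run showing a signal drop whose fitted half-maximal concentration is at most twice the top tested concentration; inconclusive means repeat runs disagree, or flat partial drop, or poor fit; inactive means the rest.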

Assay: general mammalian cell viability loss – activator set, cherry-pick, cytotoxicity control for miR-122 modulator project, dose response (AID 720690)
Conditions: HEK293T viability, CellTiter-Glo luminescence, 48 h; series mostly up to 26 µM

SMILES	outcome
CO[C@@H]1CN(C)C(=O)c2ccc(NC(=O)Nc3ccc(C(F)(F)F)cc3)cc2OC[C@H](C)NC[C@H]1C	inactive
O=c1c2cc(N3CCOCC3)ccc2[nH]c(=S)n1CCCN1CCCC1	inactive
CN1C(=O)c2cc(NC(=O)c3cccc(F)c3)ccc2OC[C@@H]2O[C@H](CC(=O)O)CC[C@H]21	inactive
CCC(=O)N1[C@H](CO)[C@H](c2ccccc2)[C@H]1CNC(=O)CN1CCOCC1	inactive
C/C=C/c1ccc([C@@H]2[C@@H](CO)N[C@@H]2CN(C(=O)C2CCCC2)C(C)C)cc1	inactive
C/C=C/c1ccc([C@@H]2[C@@H](CO)N(C(C)=O)[C@@H]2CN(CC)C(=O)CN(C)C)cc1	inactive
Cc1cccc(C)c1NC(=O)CSCC(=O)c1ccc(O)c(O)c1	inactive
CC(C)C#Cc1ccc2c(c1)O[C@H](CN(C)C(=O)c1ccncc1)[C@H](C)CN([C@H](C)CO)S2(=O)=O	inactive
C/C=C/c1ccc([C@@H]2[C@@H](CNC(=O)c3ccncc3)N(C(=O)CC)[C@H]2CO)cc1	inactive
COc1ccc(N2CCN(C(=O)CSc3nnc(CNc4ccccc4)o3)CC2)cc1	inactive
O=CN1CCN(C(=O)c2ccccc2F)CC1	inactive
COC(=O)C[C@@H]1CC[C@@H]2[C@H](COc3ccc(NC(=O)c4ccc(F)c(F)c4)cc3C(=O)N2C)O1	inactive
Cc1cc(C)cc(NC(=O)c2ccc(CSc3nnc(C)s3)cc2)c1	inactive
CCC(=O)N1[C@H](CO)[C@@H](c2ccccc2)[C@@H]1CN(C(C)C)S(C)(=O)=O	inactive
CCS(=O)(=O)Nc1ccc2c(c1)C(=O)N(C)[C@@H]1CC[C@@H](CC(=O)NCCCN3CCOCC3)O[C@H]1CO2	inactive
COCC(=O)Nc1ccc2c(c1)C(=O)N(C)[C@@H]1CC[C@@H](CC(=O)NCCCN(C)C)O[C@@H]1CO2	inactive
CO[C@@H]1CN(C)C(=O)c2ccc(NC(=O)c3ccc(Oc4ccccc4)cc3)cc2OC[C@H](C)NC[C@H]1C	inactive
CCNC(=O)Nc1ccc2c(c1)C(=O)N(C)[C@H]1CC[C@H](CC(=O)Nc3ccccc3F)O[C@@H]1CO2	inactive
O=C(COc1ccccc1F)N1CCc2ccccc2C1	inactive
C[C@H](CO)N1C[C@H](C)[C@H](CN(C)S(=O)(=O)c2ccc(F)cc2)Oc2ccc(NS(C)(=O)=O)cc2C1=O	inactive

SMILES	outcome
c1ccc(CCCNCCCn2cnc3c(OCc4ccccc4)ncnc32)cc1	inactive
CN1C(=O)c2cc(NC(=O)Cc3ccccc3)ccc2OC[C@H]2O[C@@H](CC(=O)NC3CCC3)CC[C@H]21	inactive
CN1C(=O)c2cc(NC(=O)C3CCOCC3)ccc2OC[C@H]2O[C@H](CC(=O)NCc3ccc4c(c3)OCO4)CC[C@@H]21	inactive
CC(C)NC(=O)N1C[C@@H]2[C@H](c3ccccc31)[C@@H](CO)N2C(=O)c1cccnc1	inactive
Cc1cc(C(=O)Nc2ccc3c(c2)C(=O)N(C)[C@@H]2CC[C@H](CC(=O)N[C@@H](C)c4ccccc4)O[C@H]2CO3)no1	inactive
O=C(Nc1ccccc1)N1C[C@@H]2[C@H](c3ccccc31)[C@H](CO)N2Cc1cocn1	inactive
COc1ccc(NC(=O)COC(=O)CCCc2c[nH]c3ccccc23)cc1	inactive
COc1ccc2[nH]c(C(=O)O)c(NS(=O)(=O)c3ccc(Cl)s3)c2c1	inactive
C[C@@H]1CN([C@@H](C)CO)C(=O)c2cccc(NC(=O)Nc3ccc4c(c3)OCO4)c2O[C@@H]1CN(C)Cc1ccc(Oc2ccccc2)cc1	inactive
CCCN(C[C@@H]1N[C@@H](CO)[C@H]1c1ccc(-c2cccnc2)cc1)C(C)=O	inactive
COc1ccc(C(=O)C2CCCN(Cc3cccn3-c3ccccn3)C2)c(OC)c1 (centres undefined)	inactive
Cc1ccccc1NC(=O)Nc1ccc2c(c1)C(=O)N(C)[C@H]1CC[C@@H](CC(=O)O)O[C@H]1CO2	inactive
COC(=O)C[C@H]1CC[C@@H]2[C@@H](COc3ccc(NC(=O)c4cscn4)cc3C(=O)N2C)O1	inactive
COCC(=O)N(C)C[C@@H]1[C@H](c2ccc(-c3ccccc3)cc2)[C@@H](CO)N1C(C)=O	inactive
COCC(=O)Nc1ccc2c(c1)C(=O)N(C)[C@@H]1CC[C@@H](CC(=O)NC3CCCC3)O[C@H]1CO2	inactive
CN1C(=O)c2cc(NC(=O)c3cccc(F)c3)ccc2OC[C@@H]2O[C@@H](CC(=O)Nc3ccccc3)CC[C@@H]21	inactive
C[C@@H]1CN([C@@H](C)CO)S(=O)(=O)c2ccc(-c3ccccc3)cc2O[C@@H]1CN(C)C(=O)c1ccc2c(c1)OCO2	inactive
CNC(=O)C[C@H]1CC[C@@H]2[C@@H](COc3ccc(NC(=O)c4cccc(OC)c4)cc3C(=O)N2C)O1	inactive
CCC(=O)NC[C@H]1[C@H](c2ccc(C3=CCCC3)cc2)[C@H](CO)N1C(C)=O	inactive
